# Laboratory results taken from PubChem BioAssay AID1851 (National Center for Advancing Translational Sciences (NCATS), 2009).
# Values joined by “and” are separate entries in the source; they are usually repeats but may differ in a detail not shown here. Equal entries are not always repeated. The campaign covered roughly 16,000 compounds. About 5,800 (36%) were called active. Inconclusive results (about 23%) are left out. Calls follow the shape of the dose curve; as a rule, active = well fitted curve in the direction sought with a large enough effect; inconclusive = small, poorly fitted or top-dose-only effect, or effect the other way; inactive = no such curve, though single readings can be large or run the other way. Some of the results follow.
# Biological target: Cytochrome P450 2C19 (Homo sapiens) (UniProt P33261)
# Sequence (P33261 whole entry, looked up): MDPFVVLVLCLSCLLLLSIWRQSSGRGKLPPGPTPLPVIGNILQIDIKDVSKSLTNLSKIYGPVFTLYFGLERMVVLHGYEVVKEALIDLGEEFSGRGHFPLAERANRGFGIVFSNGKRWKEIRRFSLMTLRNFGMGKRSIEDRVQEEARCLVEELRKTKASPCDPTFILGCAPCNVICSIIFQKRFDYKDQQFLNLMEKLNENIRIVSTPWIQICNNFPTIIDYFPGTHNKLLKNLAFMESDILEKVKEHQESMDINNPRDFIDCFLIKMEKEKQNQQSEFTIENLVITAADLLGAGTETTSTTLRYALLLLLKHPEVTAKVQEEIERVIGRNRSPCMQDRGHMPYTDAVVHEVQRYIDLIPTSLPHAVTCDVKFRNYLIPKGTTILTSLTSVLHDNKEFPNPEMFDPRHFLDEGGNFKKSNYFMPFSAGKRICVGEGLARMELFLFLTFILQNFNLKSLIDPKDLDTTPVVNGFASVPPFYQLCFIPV
# Test: Cytochrome panel assay with activity outcomes
# Details: recombinant CYP, pro-luciferin dealkylation, luminescence, p450-cyp2c19; series mostly up to 57.1 µM; activity, negative = inhibition: at the top concentration
# % is scaled to controls: 0 for no effect and ±100 for the full control effect.
Compound,AC50,"activity, negative = inhibition"
CC(Sc1nc(-c2ccccc2)cc(C(F)(F)F)n1)C(=O)N1CCCCC1 (configuration not stated),10 µM (active),–
Cc1ccc(NC(=S)N2CCN(C3CCCCC3)CC2)cc1,6.31 µM (active),–
O=c1c(-c2cccs2)nc2cncnc2n1Cc1ccc(F)cc1,7.94 µM (active),–
CN(C)C(=O)Oc1cccc([N+](C)(C)C)c1,–,42.9% (inactive)
Cc1ccc(NC(=S)N2CCN(C(=O)C3CCCO3)CC2)c(C)c1 (configuration not stated),–,-24.4% (inactive)
CC(C)(C)c1onc(OCP(=O)(O)O)c1C[C@@H](N)C(=O)O,–,-1.17% (inactive)
O=C(CN1CCN(CC(=O)Nc2ccccc2Cl)CC1)Nc1ccc2c(c1)OCCO2,0.891 µM (active),–
O=C1C[C@@H](O)[C@@H](O)[C@H]2[C@@H]3C(=O)N(Cc4ccc5c(c4)OCO5)C(=O)[C@@H]3CC[C@H]12,–,37.1% [at 11.4 µM] (inactive) and -14% [at 11.4 µM] (inactive)
CCOCc1cnc(C)nc1NCC(=O)c1c(C)[nH]c2ccccc12,–,-18.2% (inactive)
CN(CCO)c1nc(N)c2c(N)nc3c(c2c1C#N)CC(=O)N3C1CCCC1,–,-14.8% (inactive)
CN1CC[C@@]2(CCCN(C(=O)c3cc(C(F)(F)F)cc(C(F)(F)F)c3)C2)C1,–,12.7% (inactive)
O=C1C2C3C=CC(C2C(=O)N1CN1CCOCC1)C1C2C(=O)N(CN4CCOCC4)C(=O)C2C31 (configuration not stated),–,22.1% [at 11.4 µM] (inactive)
NCCCC(=O)O,–,-39.8% (inactive)
Cc1ccc(CCN2CC(C(=O)NCCN3CCOCC3)CC2=O)cc1 (configuration not stated),–,0.693% (inactive)
O=c1ccc(-c2ccccc2)n[nH]1,–,13.5% [at 11.4 µM] (inactive)
Cc1cc(N)n(-c2ccc3ccccc3c2)n1,25.1 µM (active),–
COc1ccccc1CNc1ccnc(-c2cccc(C#N)c2)n1,3.98 µM (active),–
Cc1cc(C)c2[nH]c(=O)c(CN(Cc3ccco3)C(=O)c3cccs3)cc2c1,1.78 µM (active),–
O=C1C[C@H]2C(=O)[C@@H]1[C@@H](C(=O)O)[C@H]2C(=O)O,–,-11.8% [at 11.4 µM] (inactive)

Compound,AC50,"activity, negative = inhibition"
CC1=CC(=O)N(c2cccc(C(F)(F)F)c2)C1c1ccc(Cl)cc1 (configuration not stated),2.24 µM (active),–
COc1cc(NS(C)(=O)=O)ccc1Nc1c2ccccc2nc2ccccc12,–,-6.07% (inactive)
COCCn1c(=O)c(-c2cccc(C#N)c2)nc2cnc(N3CCNCC3)nc21,–,-35.5% (inactive)
CCOc1ccccc1NC(=O)C1Cc2ccccc2CN1S(C)(=O)=O (configuration not stated),7.94 µM (active),–
COC(=O)C1=C(C)OC(N)=C(C#N)C1c1cc(OC)ccc1OC (configuration not stated),7.94 µM (active),–
O=C(NNC(=S)Nc1ccccc1)C1CC1,–,-32.8% (inactive)
CC(=O)N1CCc2cc(S(=O)(=O)CCC(=O)Nc3c(C)n(C)n(-c4ccccc4)c3=O)ccc21,–,-11.7% (inactive)
CN(C)C(=O)c1ccc(-c2nc(NCc3cccs3)c3ccccc3n2)cc1,10 µM (active),–
Cc1cc2c(nc1C)CCCCN2C[C@H](O)CN1CCCc2nc(-c3ccc(Br)cc3)ccc21,–,-10.8% [at 11.4 µM] (inactive)
Cc1noc(C)c1C(=O)N1CCC2(CC1)CN(c1ncccn1)C2,–,-18.2% (inactive)
O=C(c1ccc([N+](=O)[O-])cc1)[C@@H](Br)[C@@H](Br)c1ccnc2ccccc12,1.26 µM (active),–
COc1ncc2nc(-c3ccc(F)cc3)c(=O)n(Cc3ccc(F)cc3)c2n1,–,1.23% (inactive)
CC(=O)NCCNc1nc(-c2ccc(C(=O)N(C)C)cc2)nc2ccccc12,inactive,–
CCOC(=O)c1cnc2c(cnn2C)c1NCCCN(C)C,–,-21.4% (inactive)
C=CCOc1c2ccc(C(=O)NC3CCCc4ccccc43)cc2nn1C (configuration not stated),–,-27.6% (inactive)
Cc1nc2ccccc2c(=O)n1NC(=O)c1ccccc1Cl,20 µM (active),–
CCC(C)NC(=O)CCS(=O)(=O)c1ccc(Br)s1 (configuration not stated),5.01 µM (active),–
O=C(c1cnccn1)N1CCC[C@@]2(CCN(c3ncccn3)C2)C1,–,19.2% (inactive)
